Screening data deposited in PubChem by Milwaukee Institute for Drug Discovery.
Cy5 interf NS3h – counter-screen for HCV NS3 helicase inhibitors: fluorescence interference | Cy5-dT15 DNA with NS3h; actives lie on both sides; signal over control mean, under 1 quenches | fluorescence interference ratio at 100 µM | 6% of 16,000 active | AID 720488;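 active = compound fluorescence over control fluorescence at most 0.8, a quencher, or at least a set upper limit, an enhancer; inactive = ratio between 0.8 and the set upper limit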
HCV NS3h FP – hepatitis C NS3 helicase inhibition, primary screen. NS3h Cy5-dT15 DNA binding, fluorescence polarization. inhibition, % at 100 µM. 1.6% of 16,000 active;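 active = inhibition above the average over every tested compound plus 3 SD, cut at about 40% in these data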
* marks the source's active call; other numbers are inactive results. The list is not random: actives were taken first. Their share in the collection is about 7.6%.

SMILES	Cy5 interf NS3h	HCV NS3h FP
O=C(O)CN1C(=O)/C(=C\c2ccc(OC(=O)c3ccc(Cl)cc3Cl)cc2)SC1=S	1	6
CCOc1cc(C(=O)Nc2ccc([N+](=O)[O-])cc2C)cc(OCC)c1OCC	1	-12
CC(C)c1ccc(/C=C(\NC(=O)c2ccccc2)C(=O)NC2CCS(=O)(=O)C2)cc1 (stereo not drawn)	0.86	10
COc1ccc(CCNC(=O)COc2cccc3ccccc23)cc1	1	12
Cc1cc(/C=N\n2cnnc2)c(C)n1C	0.98	-1
O=C1NC(=S)N(c2cccc(Br)c2)C(=O)/C1=C/c1ccc(O)c(Cl)c1	1.2	-5
CCOC(=O)C1=C(C)NC2=C(C(=O)CC(C)(C)C2)C1c1ccc(C)cc1C (stereo not drawn)	1.1	7
COC(=O)c1ccccc1NC(=O)c1cnn2c(C(F)(F)F)cc(-c3ccc(OC)c(OC)c3)nc12	0.68*	12
O=S1(=O)CCC(NC(=S)SCCOc2ccccc2OCCO)C1 (stereo not drawn)	0.96	9
CC(C)C(=O)NC(c1ccc([N+](=O)[O-])cc1)c1ccc2cccnc2c1O (stereo not drawn)	0.98	1
O=C(C[n+]1ccc(C(=O)NCc2ccccc2)cc1)c1ccc(-c2ccccc2)cc1	0.76*	10
O=c1ccc2ccc(OCc3ccccc3Cl)cc2o1	1	12
CCOc1ccccc1NC(=O)c1c(NC(=O)c2cccs2)sc2c1CCCC2	1	41*
CCN(CC)c1ccc(/C=C2\C(=O)NC(=S)N(c3ccc(Cl)cc3)C2=O)o1	1	18
O=C1NC(=O)N(c2ccccc2F)C(=O)/C1=C/c1ccc(OCc2cccc(C(=O)O)c2)cc1	1.1	33
Cc1ccc(C2CC(C(F)(F)F)n3ncc(C(=O)NCCN4CCOCC4)c3N2)cc1 (stereo not drawn)	0.77*	9
COc1ccc(/C=C/C(=O)N2CCOCC2)cc1Br	0.67*	2
CCCC(C)NC(=O)c1ccc([N+](=O)[O-])cc1 (stereo not drawn)	1	3
O=C(CSc1nc2ccccc2s1)c1ccc2ccccc2c1	0.74*	12
O=C(NC1CCS(=O)(=O)C1)/C(=C\c1ccc(Br)cc1)NC(=O)c1ccccc1 (stereo not drawn)	1.3*	8
CC(=O)c1ccc(NC(=S)NC(NC(=O)c2ccc(C)cc2)C(Cl)(Cl)Cl)cc1 (stereo not drawn)	0.99	-8
CCN1C(=O)/C(=C/c2cn(CCC#N)nc2-c2ccc(-c3ccccc3)cc2)SC1=S	1	-2
Cc1ccc(NC(=O)c2ccc(Oc3ccc([N+](=O)[O-])cc3)cc2)cc1C	0.95	5
O=C(NC(Cc1ccccc1)C(=O)NCCc1c[nH]c2ccccc12)OCc1ccccc1 (stereo not drawn)	0.97	12
Cc1ccc(N(CC(=O)Nc2ccccc2Cl)S(=O)(=O)c2ccc(F)cc2)cc1	1	5
SMILES	Cy5 interf NS3h	HCV NS3h FP
CS(=O)(=O)N1CCN(Cc2ccccc2[N+](=O)[O-])CC1	0.72*	4
COc1cc(OC)c([N+](=O)[O-])cc1/C=C(/C#N)C(=O)Nc1ccccc1	1.1	-1
C=CCOC(=O)C1=C(C)NC(C)=C(C(=O)OCC=C)C1c1ccco1	0.73*	29
COC(=O)c1ccc(-n2c(C)cc(C=C3C(=O)N(C)C(=O)N(C)C3=O)c2C)cc1	0.8*	16
COc1cccc(C(=O)Nc2cc([N+](=O)[O-])ccc2O)c1	0.96	0
Cc1cccc(CSCc2nnc(NC(=O)Nc3ccc(Cl)cc3)s2)c1	1	4
O=C(COc1cccc2ccccc12)Nc1ccc2c(c1)OCCO2	0.68*	26
CCOc1ccc(N2C(=O)NC(=O)/C(=C\c3ccc(-c4ccc([N+](=O)[O-])cc4OC)o3)C2=O)cc1	1	22
CCOc1ccc(C(=O)Nc2ccccc2C(=O)O)cc1	1.1	3
COc1ccc(C(NC(=O)Cc2ccccc2)c2ccc3cccnc3c2O)cc1OC (stereo not drawn)	1	-1
Cc1cc(/C=C2\C(=O)NC(=O)N(c3cccc(F)c3)C2=O)c(C)n1C	1.1	7
COC(=O)C(CCCC(C(=O)OC)C(=O)OC)C(=O)OC	0.68*	2
NC1=NC(=O)/C(=C/c2cccc(Oc3ccccc3)c2)S1	0.97	-1
Cc1ccc(CC2CC(=O)N(c3cccc(C(F)(F)F)c3)C2=O)cc1 (stereo not drawn)	0.95	-7
CCOc1cc(C(=S)N2CCOCC2)cc(Br)c1O	0.72*	21
O=C1NN(c2ccc(Cl)c(Cl)c2)C(=O)/C1=C/c1ccc(Cl)c([N+](=O)[O-])c1	0.87	37
O=C(Nc1ccc(Cl)cn1)c1ccc(-c2ccc([N+](=O)[O-])cc2)o1	0.82	-16
COc1cc([N+](=O)[O-])ccc1NS(=O)(=O)c1ccc(F)cc1	1	28
Cc1ccc(-c2cc(C(F)(F)F)n3ncc(C(=O)N4CCN(c5ccc(F)cc5)CC4)c3n2)cc1	0.61*	10
Cc1cccc(N2C(=O)/C(=C/c3ccc4c(c3)OCO4)SC2=S)c1C	0.77*	14
O=C(NC(=S)Nc1ccc2oc(-c3ccc(Cl)cc3)nc2c1)c1ccco1	1	16
CC1(C)CC(=O)C=C(Nc2ccccc2C#N)C1	0.97	-5
NC(=O)c1ccc(NC(=O)CCC(=O)O)cc1	1.1	1
O=C(CCC(=O)OCC(F)(F)C(F)F)Nc1nc2ccccc2s1	0.71*	8
